The values below come from PubChem BioAssay AID434970 (Sanford-Burnham Center for Chemical Genomics, 2010).

Among all 11,000 compounds or so, about 310 (2.8%) were called active. No stated cut-off is given here; in the data, active means activity change below about -85%; inactive means the rest. The list comes from a sample in which actives are over-represented; it also holds similar structures and randomly drawn compounds.

The subject of this assay is intestinal alkaline phosphatase [Mus musculus]. As to the kind of experiment: activators of mouse IAP, confirmation, biochemical, luminescence, single concentration (AID 434970). The note with it: purified mouse IAP, CDP-Star luminescence, 30 min, at 10 µM; activation factor: measured here: IAP activation factor, stronger effect = higher value; activity change, negative = activation: stronger effect = lower value.
In the case of `CC1(C)Cc2c(sc3c2C2=NCCN2C=N3)CO1`, the activation factor was 0.94 and the activity change, negative = activation was 5.95% (inactive).
The corresponding values for `O=C(Cc1ccc(Cl)cc1)Nc1cccc(S(=O)(=O)N2CCCCC2)c1` are 1.4 and -40.2% (inactive).
In the same order, the values of `CCn1c(SCC(=O)Nc2nccs2)nnc1-c1cc2cccc(OC)c2o1` are 0.881 and 11.9% (inactive).
In the same order, the values of `COc1cccc(-c2sc3cc(OC)c(OC)cc3c2-c2ccc(OCCN3CCCCC3)cc2)c1` are 1.01 and -0.55% (inactive).
For the compound `Cc1nn(C/C(C#N)=N\O)c(C)[n+]1N`, the activation factor was 0.961 and the activity change, negative = activation was 3.9% (inactive).
In the same order, the values of `CSc1cccc(NC(=O)NCc2cccc(CNC(=O)Nc3cccc(SC)c3)c2)c1` are 1.62 and -61.9% (inactive).
Consider `COc1ccc(C2CC(c3ccccc3)n3nnnc3N2)cc1` (centres undefined), for which the activation factor worked out at 1.15 and the activity change, negative = activation is -14.9% (inactive).
The corresponding values for `Cc1ccc(NC(=S)NCCSc2ccc(Cl)cc2)cc1` are 1.45 and -45.4% (inactive).
On to `CC(C)c1ccc(NC(=O)C(c2ccccc2)N2CC(=O)Nc3ccccc32)cc1` (centres undefined), for which the activation factor stood at 1.24 and the activity change, negative = activation is -23.8% (inactive).
The corresponding values for `O=C(Cc1ccccc1Cl)Nc1cccc(S(=O)(=O)N2CCCCCC2)c1` are 1.61 and -60.6% (inactive).
As to `FC(F)(F)c1ccc(NC(=S)NCc2ccccc2)cc1`, the activation factor was 1.41 and the activity change, negative = activation is -41% (inactive).
Take `C#CCOCCOCCOCCNc1nc(N2CCN(C(=O)CCCCCCCCCCNC(=O)[C@@H](CCSC)n3cc(CCO)nn3)CC2)nc(N2CCN(C(=O)CCCCCCCCCCNC(=O)[C@H]([C@@H](C)CC)n3cc(CCCCCN)nn3)CC2)n1`: the activation factor was determined as 7.35 and the activity change, negative = activation was -635% (active).
With `O=C(Nc1cccn(Cc2ccccc2)c1=O)NC1CCCCC1`, the activation factor came to 0.945 and the activity change, negative = activation is 5.5% (inactive).
As for `COc1cc(OC)c2c(-c3ccccc3)cc(=O)oc2c1C(CCN1CCOCC1)c1ccc(N(C)C)cc1` (centres undefined), the activation factor worked out at 0.992 and the activity change, negative = activation is 0.8% (inactive).
In the same order, the values of `CN(C)C(=O)CCc1ccc2c3c([nH]c2c1)[C@]1(C)[C@@H](C(=O)N2CCOCC2)C[C@H](CC(=O)NCCc2ccccn2)C(=O)N1CC3` are 1.02 and -2.25% (inactive).
On to `O=C(Cn1c(-c2ccccc2Cl)nc2ccccc21)Nc1cccc(Cl)c1`, for which the activation factor is 2.51 and the activity change, negative = activation was -151% (active).
In the same order, the values of `Cc1n[nH]c(C)c1S(=O)(=O)N1CCCC(C(=O)N2CCc3ccccc32)C1` (centres undefined) are 0.946 and 5.45% (inactive).
In the same order, the values of `COc1cc(NC(=O)NCC2CCN(Cc3ccccc3F)CC2)cc(OC)c1` are 2.67 and -167% (active).
Turning to `CCc1ccc(NC(=O)NC(C)c2ccc3c(c2)OCO3)cc1` (centres undefined), the activation factor is 2.66 and the activity change, negative = activation is -166% (active).
The corresponding values for `C[C@]12c3[nH]c4cc(-c5ccco5)ccc4c3CCN1C(=O)[C@@H](CC(=O)NCCN1CCOCC1)C[C@@H]2C(=O)N1CCOCC1` are 0.997 and 0.25% (inactive).
For `O=C(Nc1ccc(Cl)cc1)C1CC(=O)n2c(nc3ccccc32)N1` (centres undefined), the activation factor came to 2.06 and the activity change, negative = activation was -106% (active).
Regarding `O=C(Nc1ccccc1)Nc1cccc(Cl)c1`, the activation factor came to 2.11 and the activity change, negative = activation is -111% (active).
The corresponding values for `COc1cccc(NC(=S)NCCC(c2ccccc2)c2ccccc2)c1` are 3.53 and -253% (active).
For `CCOc1ccc(CCNC(=O)c2cc(-c3ccccc3)c(N3CCOCC3)s2)cc1OCC`, the activation factor turned out to be 1.74 and the activity change, negative = activation is -73.9% (inactive).
Turning to `CC(C)N(C(=O)[C@H]1C[C@H](CC(=O)NCCCn2ccnc2)C(=O)N2CCc3c([nH]c4cc(CCC(=O)N(C)C)ccc34)[C@]12C)C(C)C`, the activation factor came out at 0.995 and the activity change, negative = activation is 0.5% (inactive).
On to `CC(C)OC(=O)NCCOC(=O)Nc1cccc(Cl)c1`, for which the activation factor was determined as 2.12 and the activity change, negative = activation was -112% (active).
The corresponding values for `O=C(NCCCCc1ccccc1)Nc1cccc(F)c1` are 2.29 and -129% (active).
For the compound `Cc1ccc(NC(=O)C2CCCNC2=O)nc1` (centres undefined), the activation factor came out at 0.929 and the activity change, negative = activation was 7.05% (inactive).
In the same order, the values of `C[C@H](CO)N1C[C@H](C)[C@@H](CN(C)S(=O)(=O)c2ccccc2)Oc2ccc(NC(=O)Nc3ccccc3)cc2C1=O` are 2.62 and -162% (active).
For `Cc1ccc(C)c(N2CCN(C(=O)CCc3nc(-c4ccc(Br)cc4)no3)CC2)c1`, the activation factor was 1.04 and the activity change, negative = activation was -4.15% (inactive).
The corresponding values for `O=C(Nc1cccc(F)c1)N1CCN(C/C=C/c2ccccc2)CC1` are 0.988 and 1.15% (inactive).
In the same order, the values of `COc1ccc(N2CCN(CCCNC(=O)Nc3ccccc3)CC2)cc1` are 1.16 and -16.2% (inactive).
The corresponding values for `CN=C1N(C)C[C@@H]2[C@@H]3C(=O)N(Cc4ccccc4)C(=O)[C@@H]3[C@](Cc3ccccc3)(C(=O)OC)N12` are 1.16 and -16.1% (inactive).
For `Cc1ccc(C)c(CN2CCC(CNC(=O)Nc3ccc(C)c(F)c3)CC2)c1`, the activation factor worked out at 2.16 and the activity change, negative = activation was -116% (active).
With `CSCCC(NC(=O)c1ccc(=O)n(C)n1)c1nc2ccccc2[nH]1` (centres undefined), the activation factor stood at 0.931 and the activity change, negative = activation is 6.9% (inactive).
The corresponding values for `COc1ccc(C2=NOC(Cn3nc(-c4ccccc4)cc3C(=O)NCc3cccs3)C2)cc1` (centres undefined) are 1.82 and -81.5% (inactive).
With `C/C(=N\NC(=O)c1nn(C)cc1Br)c1cccc(NC(=O)C2CCCC2)c1`, the activation factor was determined as 1.03 and the activity change, negative = activation is -3.45% (inactive).
The corresponding values for `COC(=O)[C@H](CCSC)NC(=O)Cn1cnc(C(=O)Nc2ccc(C)c(C)c2)n1` are 0.956 and 4.35% (inactive).
The corresponding values for `CC(NC(=S)NC1CCC(C(C)(C)C)CC1)c1ccccc1` (centres undefined) are 1.7 and -69.9% (inactive).
As for `CCN(CC)S(=O)(=O)c1cccc(C(=O)Nc2cccc(C)c2)c1`, the activation factor was found to be 0.938 and the activity change, negative = activation was 6.2% (inactive).
Take `O=C(NCC(=O)N(CC1CCCO1)C1(C(=O)NC2CCCC2)CCCCC1)c1ccccc1` (centres undefined): the activation factor is 1.03 and the activity change, negative = activation is -3.2% (inactive).
Consider `CCn1c(CSc2nc3ccccc3[nH]2)nc2cc(C(=O)O)ccc21`, for which the activation factor amounted to 0.865 and the activity change, negative = activation was 13.6% (inactive).
Regarding `COc1ccc(NC(=O)Nc2ccc3c(c2)C(=O)N([C@@H](C)CO)C[C@@H](C)[C@@H](CN(C)S(=O)(=O)c2cccs2)O3)cc1`, the activation factor stood at 1.76 and the activity change, negative = activation was -75.9% (inactive).
Turning to `COc1cc2c(c(OC)c1OC)C(c1ccccc1C)CC(=O)O2` (centres undefined), the activation factor was determined as 1.07 and the activity change, negative = activation was -6.55% (inactive).
In the same order, the values of `Cc1ccc(NC(=O)N/C=C/c2ccccc2)cc1` are 1.56 and -55.5% (inactive).
For the compound `C[C@H](CO)N1C[C@H](C)[C@H](CN(C)Cc2ccc(Oc3ccccc3)cc2)Oc2ccc(NC(=O)Nc3cccc4ccccc34)cc2CC1=O`, the activation factor turned out to be 2.03 and the activity change, negative = activation was -103% (active).
Regarding `Cc1ccc(C)c(NS(=O)(=O)c2ccc3[nH]c(=O)oc3c2)c1`, the activation factor was determined as 0.111 and the activity change, negative = activation was 88.9% (inactive).
In the case of `COc1ccc(C(CCN2CCOCC2)c2c(OC)cc(OC)c3c(-c4ccccc4)cc(=O)oc23)cc1` (centres undefined), the activation factor is 1.07 and the activity change, negative = activation is -7.05% (inactive).
In the same order, the values of `COc1ccc(CN2CCC(n3nccc3NC(=O)CCCc3ccccc3)CC2)cc1C` are 2.4 and -140% (active).
In the case of `Cc1ccccc1NC(=O)/C(=C\c1cccs1)NC(=O)c1ccccc1`, the activation factor is 1.02 and the activity change, negative = activation is -1.5% (inactive).
On to `NC(=O)NC[C@@H]1CC[C@@H](Cc2ccc(-c3ccccc3)cc2)O1`, for which the activation factor came to 1.01 and the activity change, negative = activation was -0.6% (inactive).
The corresponding values for `CN1CCN(C(CNS(=O)(=O)c2ccc(F)cc2)c2cccnc2)CC1` (centres undefined) are 1.1 and -10.1% (inactive).
Take `O=C(Nc1ccc(Cl)cc1)C1CCN(C(=O)NC2CCCCC2)CC1`: the activation factor is 0.914 and the activity change, negative = activation is 8.6% (inactive).
Turning to `COc1ccc(CN2C3CCCC2CC(NC(=O)Nc2ccccc2C)C3)cc1` (centres undefined), the activation factor came to 2.43 and the activity change, negative = activation was -143% (active).
In the same order, the values of `Cc1cccc(-n2c(SCC(=O)Nc3ccc4c(c3)OCO4)nnc2-c2ccoc2C)c1` are 1.03 and -2.65% (inactive).
For `COc1ccc(CN(CC(O)COCc2ccccc2)S(=O)(=O)c2ccccc2Br)cc1OC` (centres undefined), the activation factor turned out to be 1.04 and the activity change, negative = activation is -3.55% (inactive).
Turning to `CC(C)C(NC(=S)NCc1ccccc1)C(=O)O` (centres undefined), the activation factor was found to be 0.93 and the activity change, negative = activation is 7% (inactive).
